Source: PubChem BioAssay (EPA / NIEHS)
Inconclusive results are not listed. The source made the active and inactive calls. The calls were made as follows: active = hit-call score of the fitted dose curve at least 0.9, where 1 is the maximum; inconclusive = response in the unintended direction; inactive = score below 0.9.

The compounds below were run against Peroxisome proliferator-activated receptor gamma (Homo sapiens) (UniProt P37231) (assay: OT_PPARg_PPARgSRC1_0480: Odyssey Thera (OT) 8-hour Protein-Complementation Assay for Peroxisome Proliferator-activated Receptor Gamma / SRC-1 Co-activator (AID 2283387);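 also: nuclear to cytoplasmic split Venus YFP fluorescence ratio reporting PPARg SRC-1 interaction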).
Sequence of Peroxisome proliferator-activated receptor gamma (Homo sapiens) (P37231 whole entry, looked up, the tested form may be a part): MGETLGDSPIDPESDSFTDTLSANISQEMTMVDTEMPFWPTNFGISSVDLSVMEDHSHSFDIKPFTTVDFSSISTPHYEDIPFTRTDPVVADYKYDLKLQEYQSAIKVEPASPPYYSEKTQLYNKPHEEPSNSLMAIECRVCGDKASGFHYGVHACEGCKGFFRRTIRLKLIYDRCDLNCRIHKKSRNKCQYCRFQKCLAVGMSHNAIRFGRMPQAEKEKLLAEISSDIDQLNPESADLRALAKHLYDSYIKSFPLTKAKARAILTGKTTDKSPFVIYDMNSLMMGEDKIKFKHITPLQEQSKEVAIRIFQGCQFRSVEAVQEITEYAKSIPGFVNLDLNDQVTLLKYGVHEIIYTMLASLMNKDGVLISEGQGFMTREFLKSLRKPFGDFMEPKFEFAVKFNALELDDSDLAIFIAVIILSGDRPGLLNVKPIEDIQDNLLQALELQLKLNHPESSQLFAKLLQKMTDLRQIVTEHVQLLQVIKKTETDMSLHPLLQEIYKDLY
In short: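 Read-out: 488 nm N/C fluorescence ratio from complemented Venus YFP fragments, ≥350 cells per image, gain-of-signal fitted against DMSO baseline. Fusions of PPARg/SRC-1 with IFP1/IFP2 expressed transiently in HEK293T; compounds applied 8 h.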
For CCCCOCCOP(=O)(OCCOCCCC)OCCOCCCC, the outcome was “inactive”. In the case of O=C(O)CF, the outcome is reported as “inactive”. With c1cc2c3c(cccc3c1)CC2 the outcome was “inactive”. CCOC(=O)c1ccccc1C(=O)OCC was tested, and the outcome was “inactive”. For Nc1ccc2ccccc2c1, the outcome was “inactive”. For CN(C)C(=O)Cl, the outcome was “inactive”. For COC(N)=O, the outcome was “inactive”. For CCOP(=S)(Oc1ccc([N+](=O)[O-])cc1)c1ccccc1 (configuration not stated), the outcome was “inactive”. For CSC(C)(C)C=NO, the outcome was “inactive”. O=C(O)C(Cl)Cl was tested, and the outcome was “inactive”. With [N-]=[N+]=[N-] the outcome was “inactive”. In the case of FC(F)(F)c1ccc(Cl)cc1, the outcome is reported as “inactive”. With O=P1(N(CCCl)CCCl)NCCCO1 (configuration not stated) the outcome was “inactive”. CC1(C)CN=C(NN=C(/C=C/c2ccc(C(F)(F)F)cc2)/C=C/c2ccc(C(F)(F)F)cc2)NC1 was tested, and the outcome was “inactive”. In the case of Cc1cccc(N)c1, the outcome is reported as “inactive”. In the case of CCCCOCC1CO1 (configuration not stated), the outcome is reported as “inactive”. CC(Cc1ccc(OCC(=O)O)cc1)NCC(O)c1csc(C(F)(F)F)n1 (configuration not stated) was tested, and the outcome was “inactive”. For CCOS(=O)(=O)OCC, the outcome was “inactive”. O=[N+]([O-])c1ccccc1 was tested, and the outcome was “inactive”. c1ccc2c(c1)sc1ccccc12 was tested, and the outcome was “inactive”. With ClC(Cl)c1ccccc1 the outcome was “inactive”. c1ccc2c(c1)Nc1ccccc1S2 was tested, and the outcome was “inactive”. With c1ccc(OP(Oc2ccccc2)Oc2ccccc2)cc1 the outcome was “inactive”. For COCCOCCO, the outcome was “inactive”. Nc1cc2c3c(c1)C(c1ccccc1)=N[C@@H](NC(=O)c1cccnc1)C(=O)N3CC2 was tested, and the outcome was “inactive”. For CC(C)(C)c1ccc(O)cc1, the outcome was “inactive”.

These compounds were tested against Peroxisome proliferator-activated receptor gamma (Homo sapiens) (UniProt P37231) (assay: OT_PPARg_PPARgSRC1_1440: Odyssey Thera (OT) 24-hour Protein-Complementation Assay for Peroxisome Proliferator-activated Receptor Gamma/ SRC-1 Co-activator (AID 2283388);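 also: nuclear to cytoplasmic ratio of reconstituted Venus YFP fluorescence in fixed imaged cells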).
In short: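 Protein-fragment complementation between PPARg and coactivator SRC-1 was measured by fluorescence imaging in transiently transfected HEK293T cells after 24 h treatment. Signal was quantified as N/C ratio in the 488 nm channel, with DMSO as negative control.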
For CCCCOCCOP(=O)(OCCOCCCC)OCCOCCCC, the outcome was “inactive”. With O=C(O)CF the outcome was “inactive”. For c1cc2c3c(cccc3c1)CC2, the outcome was “inactive”. CCOC(=O)c1ccccc1C(=O)OCC was tested, and the outcome was “inactive”. For Nc1ccc2ccccc2c1, the outcome was “inactive”. In the case of CN(C)C(=O)Cl, the outcome is reported as “inactive”. For COC(N)=O, the outcome was “inactive”. CCOP(=S)(Oc1ccc([N+](=O)[O-])cc1)c1ccccc1 (configuration not stated) was tested, and the outcome was “inactive”. In the case of CSC(C)(C)C=NO, the outcome is reported as “inactive”. For O=C(O)C(Cl)Cl, the outcome was “inactive”. In the case of [N-]=[N+]=[N-], the outcome is reported as “inactive”. With FC(F)(F)c1ccc(Cl)cc1 the outcome was “inactive”. In the case of O=P1(N(CCCl)CCCl)NCCCO1 (configuration not stated), the outcome is reported as “inactive”. CC1(C)CN=C(NN=C(/C=C/c2ccc(C(F)(F)F)cc2)/C=C/c2ccc(C(F)(F)F)cc2)NC1 was tested, and the outcome was “inactive”. With Cc1cccc(N)c1 the outcome was “inactive”. CCCCOCC1CO1 (configuration not stated) was tested, and the outcome was “inactive”. For CC(Cc1ccc(OCC(=O)O)cc1)NCC(O)c1csc(C(F)(F)F)n1 (configuration not stated), the outcome was “inactive”. For CCOS(=O)(=O)OCC, the outcome was “inactive”. For O=[N+]([O-])c1ccccc1, the outcome was “inactive”. In the case of c1ccc2c(c1)sc1ccccc12, the outcome is reported as “inactive”. For ClC(Cl)c1ccccc1, the outcome was “inactive”. In the case of c1ccc2c(c1)Nc1ccccc1S2, the outcome is reported as “inactive”. For c1ccc(OP(Oc2ccccc2)Oc2ccccc2)cc1, the outcome was “inactive”. With COCCOCCO the outcome was “inactive”. With Nc1cc2c3c(c1)C(c1ccccc1)=N[C@@H](NC(=O)c1cccnc1)C(=O)N3CC2 the outcome was “inactive”. In the case of CC(C)(C)c1ccc(O)cc1, the outcome is reported as “inactive”.
